# Experimental data published in PubChem BioAssay (NCATS).
# Values joined by “and” are separate entries in the source; they are usually repeats but may differ in a detail not shown here. Equal values may be shown once. Records with an inconclusive call do not appear. Unmarked numbers belong to inactive results. Active and inactive are the calls of the source. Calls come from the whole dose curve; as a rule, active = well fitted inhibition curve with a large enough effect; inconclusive = small, poorly fitted or top-dose-only effect; inactive = flat fitted curve, though single readings scatter.
# Tested on: HaCat
# Experiment: Cytotoxic Profiling of Annotated Libraries Using Quantitative High-Throughput Screening (AID 1296008); note: nearly all actives have a fitted effect of over 60% in size
# Details: Five cell lines viability, CellTiter-Glo ATP luminescence, 48-72 h; max response: stronger effect = lower value
# In short: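 Cytotoxicity was measured as CellTiter-Glo ATP luminescence, read after 10 min at room temperature. Compound treatment of the cells lasted 48 or 72 hr at 37 degrees Celsius in a qHTS format.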
# % is set by controls: 0 for no effect and ±100 for the full control effect.
Compound,max response,outcome
CC(=O)OCC1=C(C(=O)O)N2C(=O)[C@@H](N)[C@H]2SC1,-3.66% and 4.2%,–
COc1cc(OC)c(OC)cc1C=O,-4.25%,inactive
C[C@]12CC[C@@H]3c4ccc(OC(=O)N(CCCl)CCCl)cc4CC[C@H]3[C@@H]1CC[C@@H]2OP(=O)(O)O,4.84%,inactive
C#CC(O)(C=CCl)CC (stereo not given),–,inactive
CNCC(=O)c1ccc(O)c(O)c1,–,inactive
CCOC(=O)CC(SP(=S)(OC)OC)C(=O)OCC (stereo not given),-7.37% and 2.49%,–
CC(C)c1cccc(C(C)C)c1O,–,inactive
CCC(CC)(CNC(=O)CCCO)c1cccc(OC)c1,-1.8%,–
C=CCN1C[C@H](C)N([C@H](c2ccc(C(=O)N(CC)CC)cc2)c2cccc(OC)c2)C[C@H]1C,–,inactive
O=C(O)/C=C\C(=O)O,1.05%,–
CC[N+]1(CC)CCC(OC(=O)C(O)(c2ccccc2)c2ccccc2)C1 (stereo not given),–,inactive
CN1CC[C@]23c4c5ccc(O)c4O[C@H]2[C@@H](O)CC[C@H]3[C@H]1C5,–,inactive
CCC1(c2ccc(N)cc2)CCC(=O)NC1=O (stereo not given),2.56% and -2.32%,–
CC(Cc1ccccc1)N(C)Cc1ccco1 (stereo not given),–,inactive
c1ccc(CN2CCNCC2)cc1,–,inactive
CC(NC(C)(C)C)C(=O)c1cccc(Cl)c1 (stereo not given),-7.82%,inactive
c1ccc(N2CCNCC2)cc1,–,inactive
C[N+]1(CCF)[C@@H]2CC[C@H]1CC(OC(=O)C(O)(c1ccccc1)c1ccccc1)C2 (stereo not given in full),–,inactive
CC(C)N(CCC(C(N)=O)(c1ccccc1)c1ccccn1)C(C)C (stereo not given),-27.6%,inactive
CC1(C)C(C=C(Cl)Cl)C1C(=O)OC(C#N)c1cccc(Oc2ccccc2)c1 (stereo not given),–,inactive
[N-]=[N+]=CC(=O)OC[C@H](N)C(=O)O,-3.83%,–
C[C@H](N)C(=O)c1ccccc1,-26.7%,–
CCC(C)C(C)(COC(N)=O)COC(N)=O (stereo not given),-3.56%,–
CCN[C@@H](C)Cc1cccc(C(F)(F)F)c1,–,inactive
CCCCCN(C)CCC(O)(P(=O)(O)O)P(=O)(O)O,-1.92%,–
CC(C)(N)Cc1ccccc1Cl,–,inactive
